These results are taken from publication PMC7862700, “An all-to-all approach to the identification of sequence-specific readers for epigenetic DNA modifications on cytosine”.

What all share (test): DAPPL (digital affinity profiling via proximity ligation, sequencing); 10 mM Tris-HCl pH 7.5, 50 mM NaCl, 1 mM DTT, 4% glycerol, room temperature, 30 min; GST-TFs on glutathione beads, 16-mer random dsDNA library, 0.1% formaldehyde crosslink after washing; high values mean tight binding
One assay concerns the target T1, FLI1 (Homo sapiens, UniProt Q01543 1-452).
T1 sequence: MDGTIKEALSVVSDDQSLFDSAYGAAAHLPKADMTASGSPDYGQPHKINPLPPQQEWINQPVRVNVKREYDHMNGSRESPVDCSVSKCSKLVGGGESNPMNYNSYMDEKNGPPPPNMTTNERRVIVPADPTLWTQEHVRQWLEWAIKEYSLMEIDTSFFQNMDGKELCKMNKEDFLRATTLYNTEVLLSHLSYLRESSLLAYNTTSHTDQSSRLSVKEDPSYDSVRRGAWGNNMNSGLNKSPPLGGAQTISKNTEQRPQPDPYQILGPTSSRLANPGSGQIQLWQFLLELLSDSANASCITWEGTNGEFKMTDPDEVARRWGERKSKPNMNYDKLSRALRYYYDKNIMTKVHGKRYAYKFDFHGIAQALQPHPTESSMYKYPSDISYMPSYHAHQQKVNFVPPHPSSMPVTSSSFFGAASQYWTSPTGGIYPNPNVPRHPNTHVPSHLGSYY
Particulars: protein: recombinant; tags: N-terminal GST; dsDNA, one strand shown. The procedure, abridged: (§1)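 Human transcription factors were made in yeast as GST fusions, captured on glutathione beads and barcoded with DNA. With a tag-only sample included, the pool was incubated with 200 nmole of a random double-stranded 16-mer DNA library in Tris/NaCl/DTT/glycerol buffer at room temperature for 30 min, then crosslinked with 0.1% formaldehyde after washing, ligated by proximity, amplified and sequenced. For binding signal, each hexamer's read frequency for a factor is divided by its frequency for the tag-only sample.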

The target of another assay is T2, ELK1 (Homo sapiens, UniProt P19419 1-428).
T2 sequence: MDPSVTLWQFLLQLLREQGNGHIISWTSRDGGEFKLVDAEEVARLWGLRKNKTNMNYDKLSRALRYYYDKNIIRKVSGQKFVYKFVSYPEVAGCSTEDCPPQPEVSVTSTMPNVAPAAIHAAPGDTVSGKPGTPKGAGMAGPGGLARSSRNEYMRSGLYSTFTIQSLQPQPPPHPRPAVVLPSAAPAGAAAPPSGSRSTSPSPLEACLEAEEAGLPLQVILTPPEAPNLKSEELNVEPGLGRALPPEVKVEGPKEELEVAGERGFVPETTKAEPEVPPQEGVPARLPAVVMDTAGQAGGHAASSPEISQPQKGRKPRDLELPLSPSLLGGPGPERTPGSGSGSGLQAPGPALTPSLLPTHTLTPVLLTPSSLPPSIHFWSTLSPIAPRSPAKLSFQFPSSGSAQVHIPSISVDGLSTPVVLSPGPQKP
Particulars: protein: recombinant; tags: N-terminal GST; dsDNA, one strand shown. The procedure, abridged:
as §1

The target of another assay is T3, GABPA (Homo sapiens, UniProt Q06546 1-454).
T3 sequence: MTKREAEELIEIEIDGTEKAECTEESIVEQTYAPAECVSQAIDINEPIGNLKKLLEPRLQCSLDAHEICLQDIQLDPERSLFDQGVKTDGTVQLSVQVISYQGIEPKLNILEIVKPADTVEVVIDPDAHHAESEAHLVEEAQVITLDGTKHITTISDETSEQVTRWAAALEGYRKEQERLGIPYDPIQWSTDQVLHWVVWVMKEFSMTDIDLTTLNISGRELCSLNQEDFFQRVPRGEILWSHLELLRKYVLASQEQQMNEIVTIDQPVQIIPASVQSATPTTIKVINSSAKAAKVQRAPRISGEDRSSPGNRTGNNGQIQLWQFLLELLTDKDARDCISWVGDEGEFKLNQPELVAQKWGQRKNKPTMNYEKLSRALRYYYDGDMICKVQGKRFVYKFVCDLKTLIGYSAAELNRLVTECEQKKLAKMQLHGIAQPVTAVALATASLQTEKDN
Particulars: protein: recombinant; tags: N-terminal GST; dsDNA, one strand shown. The procedure, abridged: as §1

The target of a further assay is T4, ERG (Homo sapiens, UniProt P11308 1-479).
T4 sequence: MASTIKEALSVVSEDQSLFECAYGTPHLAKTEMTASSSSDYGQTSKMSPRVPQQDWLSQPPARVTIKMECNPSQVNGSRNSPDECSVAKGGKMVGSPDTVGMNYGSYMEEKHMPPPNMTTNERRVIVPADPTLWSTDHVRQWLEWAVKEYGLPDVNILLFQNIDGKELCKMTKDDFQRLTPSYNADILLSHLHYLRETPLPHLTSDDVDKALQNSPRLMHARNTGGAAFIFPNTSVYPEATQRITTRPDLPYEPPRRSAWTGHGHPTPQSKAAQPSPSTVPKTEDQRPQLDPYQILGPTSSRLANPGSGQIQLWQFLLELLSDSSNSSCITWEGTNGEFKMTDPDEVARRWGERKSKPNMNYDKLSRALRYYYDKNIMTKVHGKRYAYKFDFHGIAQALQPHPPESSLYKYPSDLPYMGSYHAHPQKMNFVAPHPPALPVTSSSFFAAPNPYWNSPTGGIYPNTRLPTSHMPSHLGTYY
Particulars: protein: recombinant; tags: N-terminal GST; dsDNA, one strand shown. The procedure, abridged:
as §1

The target of a further assay is ELF1 (Homo sapiens, UniProt P32519 1-619). As to conditions: protein: recombinant; tags: N-terminal GST; dsDNA, one strand shown. A digest of the protocol: as §1
A further assay addresses T5, EHF (Homo sapiens, UniProt Q9NZC4 1-300).
T5 sequence: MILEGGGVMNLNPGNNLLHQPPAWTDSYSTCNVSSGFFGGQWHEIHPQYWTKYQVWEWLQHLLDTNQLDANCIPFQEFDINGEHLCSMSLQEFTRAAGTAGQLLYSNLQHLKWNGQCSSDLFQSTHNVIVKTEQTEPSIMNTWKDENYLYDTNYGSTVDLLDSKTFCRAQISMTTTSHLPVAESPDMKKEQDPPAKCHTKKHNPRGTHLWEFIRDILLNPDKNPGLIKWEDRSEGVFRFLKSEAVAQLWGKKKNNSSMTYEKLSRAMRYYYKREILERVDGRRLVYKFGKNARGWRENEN
As to conditions: protein: recombinant; tags: N-terminal GST; dsDNA, one strand shown. A digest of the protocol: as §1

The target of the next assay is SPI1 (Homo sapiens, UniProt P17947 1-270). As to conditions: protein: recombinant; tags: N-terminal GST; dsDNA, one strand shown. A digest of the protocol: as §1
The target of another assay is SPIB (Homo sapiens, UniProt Q01892 1-262). As to conditions: protein: recombinant; tags: N-terminal GST; dsDNA, one strand shown. A digest of the protocol: as §1
Another assay addresses T6, ELK3 (Homo sapiens, UniProt P41970 1-407).
T6 sequence: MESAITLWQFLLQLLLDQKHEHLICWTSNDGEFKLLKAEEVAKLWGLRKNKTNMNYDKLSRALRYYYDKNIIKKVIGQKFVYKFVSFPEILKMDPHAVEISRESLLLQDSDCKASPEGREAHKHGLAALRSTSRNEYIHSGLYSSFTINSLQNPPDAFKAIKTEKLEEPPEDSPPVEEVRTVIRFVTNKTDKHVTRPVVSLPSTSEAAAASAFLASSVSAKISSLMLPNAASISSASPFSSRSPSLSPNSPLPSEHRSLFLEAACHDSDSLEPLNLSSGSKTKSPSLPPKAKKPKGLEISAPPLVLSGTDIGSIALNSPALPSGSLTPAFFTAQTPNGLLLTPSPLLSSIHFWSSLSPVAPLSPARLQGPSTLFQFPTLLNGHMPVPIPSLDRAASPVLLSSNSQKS
As to conditions: protein: recombinant; tags: N-terminal GST; dsDNA, one strand shown. The procedure, abridged:
as §1

A further assay concerns the target T7, FEV (Homo sapiens, UniProt Q99581 1-238).
T7 sequence: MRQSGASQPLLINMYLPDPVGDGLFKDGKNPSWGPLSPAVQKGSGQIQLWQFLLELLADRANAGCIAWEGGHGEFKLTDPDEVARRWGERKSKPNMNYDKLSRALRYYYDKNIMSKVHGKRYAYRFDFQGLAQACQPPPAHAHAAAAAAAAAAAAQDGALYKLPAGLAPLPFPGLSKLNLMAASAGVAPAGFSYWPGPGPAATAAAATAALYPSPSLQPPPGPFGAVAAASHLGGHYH
Particulars: protein: recombinant; tags: N-terminal GST; dsDNA, one strand shown. A digest of the protocol: as §1

Another assay addresses ETV5 (Homo sapiens, UniProt P41161 1-510). As to conditions: protein: recombinant; tags: N-terminal GST; dsDNA, one strand shown. The procedure, abridged:
as §1

For a further assay, the target named is HSF1 (Homo sapiens, UniProt Q00613 1-529). As to conditions: protein: recombinant; tags: N-terminal GST; chain copies: 3; dsDNA, one strand shown. A digest of the protocol:
as §1

For a further assay, the target named is T8, SPIC (Homo sapiens, UniProt Q8N5J4 1-248).
T8 sequence: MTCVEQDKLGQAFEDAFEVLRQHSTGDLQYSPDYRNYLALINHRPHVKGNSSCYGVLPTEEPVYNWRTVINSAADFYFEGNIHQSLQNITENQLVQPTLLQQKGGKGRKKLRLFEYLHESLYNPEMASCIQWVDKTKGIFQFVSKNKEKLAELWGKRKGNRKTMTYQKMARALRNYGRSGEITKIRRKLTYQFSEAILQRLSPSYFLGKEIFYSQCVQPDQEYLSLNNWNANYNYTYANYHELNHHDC
As to conditions: protein: recombinant; tags: N-terminal GST; dsDNA, one strand shown. A digest of the protocol: as §1

A further assay has as its target ELF4 (Homo sapiens, UniProt Q99607 1-663). As to conditions: protein: recombinant; tags: N-terminal GST; dsDNA, one strand shown. The procedure, abridged:
as §1

The target of a further assay is T9, ELK4 (Homo sapiens, UniProt P28324-2 1-405).
T9 sequence: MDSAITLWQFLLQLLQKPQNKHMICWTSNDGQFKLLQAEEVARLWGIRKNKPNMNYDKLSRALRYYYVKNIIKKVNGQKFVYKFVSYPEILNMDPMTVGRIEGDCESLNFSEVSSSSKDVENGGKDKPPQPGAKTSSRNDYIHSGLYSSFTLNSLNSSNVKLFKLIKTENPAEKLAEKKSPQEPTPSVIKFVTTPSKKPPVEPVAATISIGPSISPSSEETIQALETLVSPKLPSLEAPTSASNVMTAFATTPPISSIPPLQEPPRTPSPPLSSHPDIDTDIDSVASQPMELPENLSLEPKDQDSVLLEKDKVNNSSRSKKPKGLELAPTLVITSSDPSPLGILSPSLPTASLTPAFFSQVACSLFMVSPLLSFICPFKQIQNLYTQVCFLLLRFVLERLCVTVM
As to conditions: protein: recombinant; tags: N-terminal GST; dsDNA, one strand shown. A digest of the protocol:
as §1

The next assay has as its target T10, ETV2 (Homo sapiens, UniProt O00321 1-342).
T10 sequence: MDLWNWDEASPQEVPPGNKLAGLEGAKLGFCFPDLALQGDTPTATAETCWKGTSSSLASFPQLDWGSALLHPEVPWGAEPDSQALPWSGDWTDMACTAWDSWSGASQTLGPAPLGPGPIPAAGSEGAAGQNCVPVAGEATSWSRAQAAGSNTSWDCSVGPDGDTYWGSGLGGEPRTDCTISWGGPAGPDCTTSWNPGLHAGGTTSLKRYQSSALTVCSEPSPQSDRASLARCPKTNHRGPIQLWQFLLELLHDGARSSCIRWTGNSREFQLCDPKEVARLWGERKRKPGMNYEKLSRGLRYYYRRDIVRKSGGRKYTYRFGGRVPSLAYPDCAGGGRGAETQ
Particulars: protein: recombinant; tags: N-terminal GST; dsDNA, one strand shown. A digest of the protocol:
as §1

The next assay has as its target T11, ELF3 (Homo sapiens, UniProt P78545 1-371).
T11 sequence: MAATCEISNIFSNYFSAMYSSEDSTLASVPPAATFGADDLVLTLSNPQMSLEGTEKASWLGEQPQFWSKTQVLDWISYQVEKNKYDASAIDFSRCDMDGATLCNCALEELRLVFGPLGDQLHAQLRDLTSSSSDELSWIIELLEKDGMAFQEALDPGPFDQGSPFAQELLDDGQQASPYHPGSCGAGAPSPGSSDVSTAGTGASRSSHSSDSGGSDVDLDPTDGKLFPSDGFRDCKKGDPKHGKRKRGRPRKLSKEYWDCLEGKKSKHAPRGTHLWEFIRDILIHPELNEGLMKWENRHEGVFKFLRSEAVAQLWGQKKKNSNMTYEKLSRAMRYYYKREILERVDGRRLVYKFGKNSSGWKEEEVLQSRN
As to conditions: protein: recombinant; tags: N-terminal GST; dsDNA, one strand shown. The procedure, abridged:
as §1

A further assay concerns the target CRX (Homo sapiens, UniProt O43186 1-299). Particulars: protein: recombinant; tags: N-terminal GST; dsDNA, one strand shown. The procedure, abridged: as §1
A further assay has as its target ETV1 (Homo sapiens, UniProt P50549 1-477). Particulars: protein: recombinant; tags: N-terminal GST; dsDNA, one strand shown. A digest of the protocol:
as §1

Sequence of SPIB (Q01892 whole entry): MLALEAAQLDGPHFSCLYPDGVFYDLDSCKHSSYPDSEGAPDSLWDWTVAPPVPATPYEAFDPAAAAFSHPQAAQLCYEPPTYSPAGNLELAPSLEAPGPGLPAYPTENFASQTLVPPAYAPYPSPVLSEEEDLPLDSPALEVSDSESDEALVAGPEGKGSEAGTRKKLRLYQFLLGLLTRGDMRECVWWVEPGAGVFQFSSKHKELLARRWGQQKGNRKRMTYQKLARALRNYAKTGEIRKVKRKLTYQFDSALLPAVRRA
Sequence of CRX (O43186 whole entry): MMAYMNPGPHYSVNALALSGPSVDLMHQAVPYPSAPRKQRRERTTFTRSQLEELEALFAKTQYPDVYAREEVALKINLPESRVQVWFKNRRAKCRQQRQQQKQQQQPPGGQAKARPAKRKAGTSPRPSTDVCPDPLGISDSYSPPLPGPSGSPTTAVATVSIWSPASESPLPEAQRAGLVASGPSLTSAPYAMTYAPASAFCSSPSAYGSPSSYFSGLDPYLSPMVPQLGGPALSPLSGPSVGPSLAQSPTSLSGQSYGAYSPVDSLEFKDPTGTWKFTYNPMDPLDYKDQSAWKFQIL
Sequence of ETV1 (P50549 whole entry): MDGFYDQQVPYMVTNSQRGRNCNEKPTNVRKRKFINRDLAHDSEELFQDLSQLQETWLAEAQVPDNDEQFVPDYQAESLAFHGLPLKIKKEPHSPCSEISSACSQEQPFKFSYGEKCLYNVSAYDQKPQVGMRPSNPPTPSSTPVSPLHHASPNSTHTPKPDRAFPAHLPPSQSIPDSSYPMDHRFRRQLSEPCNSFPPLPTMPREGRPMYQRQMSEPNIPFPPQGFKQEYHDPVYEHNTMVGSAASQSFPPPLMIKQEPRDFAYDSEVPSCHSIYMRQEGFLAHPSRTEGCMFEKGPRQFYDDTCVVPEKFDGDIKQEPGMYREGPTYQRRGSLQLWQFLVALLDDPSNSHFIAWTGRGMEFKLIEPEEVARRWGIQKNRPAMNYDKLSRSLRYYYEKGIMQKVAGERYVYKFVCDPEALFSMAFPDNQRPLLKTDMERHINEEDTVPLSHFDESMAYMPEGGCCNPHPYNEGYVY
Sequence of ELF1 (P32519 whole entry): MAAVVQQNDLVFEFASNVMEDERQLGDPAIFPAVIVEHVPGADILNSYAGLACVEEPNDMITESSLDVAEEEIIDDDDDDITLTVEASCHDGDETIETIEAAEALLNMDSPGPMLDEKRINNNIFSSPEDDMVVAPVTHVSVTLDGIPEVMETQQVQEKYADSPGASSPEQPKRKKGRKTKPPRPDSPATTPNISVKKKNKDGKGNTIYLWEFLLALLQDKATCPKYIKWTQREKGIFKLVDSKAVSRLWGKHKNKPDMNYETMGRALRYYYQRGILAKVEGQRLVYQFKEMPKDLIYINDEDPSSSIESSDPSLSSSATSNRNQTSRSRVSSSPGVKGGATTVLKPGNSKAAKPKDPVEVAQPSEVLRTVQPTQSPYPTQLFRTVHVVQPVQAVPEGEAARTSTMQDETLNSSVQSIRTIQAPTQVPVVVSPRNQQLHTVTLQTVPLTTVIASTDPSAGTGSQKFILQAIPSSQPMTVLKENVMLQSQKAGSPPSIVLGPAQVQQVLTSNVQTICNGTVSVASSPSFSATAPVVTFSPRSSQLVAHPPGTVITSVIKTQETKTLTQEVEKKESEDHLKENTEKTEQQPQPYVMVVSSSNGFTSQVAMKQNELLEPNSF
Sequence of ELF4 (Q99607 whole entry): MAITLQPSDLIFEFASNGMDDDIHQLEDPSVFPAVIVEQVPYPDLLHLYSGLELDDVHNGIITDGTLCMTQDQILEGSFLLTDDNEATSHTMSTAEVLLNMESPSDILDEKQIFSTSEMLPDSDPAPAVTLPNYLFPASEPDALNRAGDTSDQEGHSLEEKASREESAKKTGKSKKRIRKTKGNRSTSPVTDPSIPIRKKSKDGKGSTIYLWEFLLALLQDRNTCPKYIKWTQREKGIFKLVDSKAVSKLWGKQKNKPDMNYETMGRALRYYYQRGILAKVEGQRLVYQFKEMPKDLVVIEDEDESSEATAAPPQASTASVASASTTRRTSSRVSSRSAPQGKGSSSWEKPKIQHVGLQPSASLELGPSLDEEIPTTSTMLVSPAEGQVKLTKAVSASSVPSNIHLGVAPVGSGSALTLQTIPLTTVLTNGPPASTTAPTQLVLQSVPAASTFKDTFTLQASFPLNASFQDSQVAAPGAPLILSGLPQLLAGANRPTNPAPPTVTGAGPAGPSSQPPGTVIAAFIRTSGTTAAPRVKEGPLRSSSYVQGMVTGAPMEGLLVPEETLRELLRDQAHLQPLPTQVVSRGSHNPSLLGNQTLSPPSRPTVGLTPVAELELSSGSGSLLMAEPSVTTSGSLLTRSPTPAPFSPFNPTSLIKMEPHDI
Sequence of HSF1 (Q00613 whole entry): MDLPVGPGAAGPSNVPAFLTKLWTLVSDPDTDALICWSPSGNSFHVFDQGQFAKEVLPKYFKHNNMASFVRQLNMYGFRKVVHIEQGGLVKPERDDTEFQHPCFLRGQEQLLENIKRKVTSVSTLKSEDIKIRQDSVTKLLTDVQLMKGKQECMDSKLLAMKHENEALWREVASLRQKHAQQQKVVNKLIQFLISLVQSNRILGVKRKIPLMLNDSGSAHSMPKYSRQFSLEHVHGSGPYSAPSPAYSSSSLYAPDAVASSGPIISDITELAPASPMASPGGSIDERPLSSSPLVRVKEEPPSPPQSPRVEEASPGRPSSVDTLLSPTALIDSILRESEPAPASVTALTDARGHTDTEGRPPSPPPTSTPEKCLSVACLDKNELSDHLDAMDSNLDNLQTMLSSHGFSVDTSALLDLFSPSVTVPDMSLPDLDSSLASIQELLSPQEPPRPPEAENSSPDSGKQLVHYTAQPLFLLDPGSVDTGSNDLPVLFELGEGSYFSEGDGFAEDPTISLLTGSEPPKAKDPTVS
Sequence of ETV5 (P41161 whole entry): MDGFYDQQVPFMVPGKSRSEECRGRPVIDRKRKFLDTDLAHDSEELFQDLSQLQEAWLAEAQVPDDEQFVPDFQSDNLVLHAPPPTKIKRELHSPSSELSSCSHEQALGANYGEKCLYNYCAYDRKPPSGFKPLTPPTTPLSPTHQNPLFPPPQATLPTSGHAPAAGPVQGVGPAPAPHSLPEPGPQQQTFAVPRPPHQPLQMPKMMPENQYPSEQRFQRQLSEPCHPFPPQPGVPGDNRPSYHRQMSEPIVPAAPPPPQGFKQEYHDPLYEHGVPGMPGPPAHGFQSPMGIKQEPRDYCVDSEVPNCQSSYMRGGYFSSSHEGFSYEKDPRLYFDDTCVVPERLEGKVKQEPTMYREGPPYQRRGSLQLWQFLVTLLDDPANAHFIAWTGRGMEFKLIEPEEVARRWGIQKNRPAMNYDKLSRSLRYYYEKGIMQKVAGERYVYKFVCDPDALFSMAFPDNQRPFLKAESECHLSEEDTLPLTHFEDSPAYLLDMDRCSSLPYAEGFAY

Regarding TTCCCT, the binding signal in the assay with FLI1 was 1.81 fold enrichment (6-mer frequency, TF over GST control); in the assay with ELK1, 1.67 fold enrichment (6-mer frequency, TF over GST control); in the assay with GABPA, 1.72 fold enrichment (6-mer frequency, TF over GST control); with ERG, 1.72 fold enrichment (6-mer frequency, TF over GST control); with ELF1, 1.68 fold enrichment (6-mer frequency, TF over GST control); in the assay with EHF it was 1.68 fold enrichment (6-mer frequency, TF over GST control). The binding signal was 2.23 fold enrichment (6-mer frequency, TF over GST control) with SPI1; 1.9 fold enrichment (6-mer frequency, TF over GST control) with SPIB; 1.8 fold enrichment (6-mer frequency, TF over GST control) in the assay with ELK3; 1.64 fold enrichment (6-mer frequency, TF over GST control) in the assay with FEV; 1.69 fold enrichment (6-mer frequency, TF over GST control) with ETV5; 1.52 fold enrichment (6-mer frequency, TF over GST control) with HSF1. In addition, the binding signal in the assay with SPIC is 1.84 fold enrichment (6-mer frequency, TF over GST control); in the assay with ELF4 it was 1.79 fold enrichment (6-mer frequency, TF over GST control); in the assay with ELK4, 1.65 fold enrichment (6-mer frequency, TF over GST control); with ETV2, 1.62 fold enrichment (6-mer frequency, TF over GST control); in the assay with ELF3, 1.57 fold enrichment (6-mer frequency, TF over GST control); with CRX it was 1.31 fold enrichment (6-mer frequency, TF over GST control). Further, in the assay with ETV1, the binding signal was 1.68 fold enrichment (6-mer frequency, TF over GST control).
